Screening results deposited in PubChem BioAssay by National Center for Advancing Translational Sciences (NCATS).
Shown are actives, neighbours in structure and some others; about 2.8% of the full set was active somewhere.
D3 ag = D3 dopamine receptor (human) agonism | P35462 | hit rate 0.58% among 410,000 | D3R DiscoveRx beta-arrestin cells, luminescence, 90 min | max activation, % | AID 652048; in the data active means max activation above about 30%; further: 0% is about no effect
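Cells at 1500/well, incubated overnight, then treated with pinned compounds (dopamine as control) for 90 min at 37 degrees C. DiscoveRx reagent added for 30 - 60 minutes at room temperature; luminescence read.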
DRD3 antagonist = D3 dopamine receptor (human) antagonism. P35462. D3R cells, DiscoveRx beta-arrestin luminescence, antagonist mode; hits give low values. max response, negative = inhibition, %. hit rate 2.5% among 360,000. AID 652054; in the data active means max response below about -50%; inconclusive means no clear call, values can overlap the other calls; further: on the % scale 0 is the no-effect control and ±100 the full control effect
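Cells expressing the human receptor were seeded at 1500 cells/well, incubated overnight at 37 degrees C in 5% CO2, then exposed to library compounds with dopamine controls for 90 minutes at 37 degrees C before luminescent detection.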
CBFb RUNX1 block = blocks binding between human CBF-beta and RUNX1; Q01196+Q13951; AlphaScreen CBFb-His/RUNX1-biotin binding, biochemical; Potency, µM (doses to about 59.8 µM), inactives show top-dose activity, negative = inhibition, usual class: inhibitors; 230,000 tested, under 10 active; AID 1477; further: % of control where 0% means no effect
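Read-out: AlphaScreen. Format: His-CBF-beta with biotinylated RUNX1 (30 nM each) preincubated 20 min, compound 15 min, Ni-chelate plus streptavidin beads 90 min; room temperature throughout.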
a7 integrin act = activates integrin-mediated alleviation for muscular dystrophy. hit rate 0.064% among 350,000. alpha7betagal myoblasts, beta-gal FDG fluorescence, 48 h. Potency, µM (top dose mostly 38.3 µM), without a hit: at the top dose activation, actives largely listed as activators;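 further: potency means the concentration at half of the fitted maximal effect; 100% = response of the positive control SU9516; nearly all actives have a fitted effect of over 60% in size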
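alpha7betagal+/- myoblasts (passage 13, 250/well) treated 48 h at 37C with compounds at 1:260 dilution of DMSO stock. Lysed, then beta-galactosidase activity read as FDG fluorescence (ex 480/em 540) after 30 min, with pre-read for autofluorescence.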
PTHR1 agonist = activates the human parathyroid hormone receptor PTHR1 | HEK293 GP2 PTHR1 cells, GloSensor cAMP luminescence, 1 h | Potency, µM (series often up to 115 µM), without a hit: at the top dose activation, actives largely listed as activators | hit rate 0.075% among 410,000; further: potency means the concentration at half of the fitted maximal effect; nearly all actives have a fitted effect of over 55% in size
Target sequence (Q03431 whole entry, looked up): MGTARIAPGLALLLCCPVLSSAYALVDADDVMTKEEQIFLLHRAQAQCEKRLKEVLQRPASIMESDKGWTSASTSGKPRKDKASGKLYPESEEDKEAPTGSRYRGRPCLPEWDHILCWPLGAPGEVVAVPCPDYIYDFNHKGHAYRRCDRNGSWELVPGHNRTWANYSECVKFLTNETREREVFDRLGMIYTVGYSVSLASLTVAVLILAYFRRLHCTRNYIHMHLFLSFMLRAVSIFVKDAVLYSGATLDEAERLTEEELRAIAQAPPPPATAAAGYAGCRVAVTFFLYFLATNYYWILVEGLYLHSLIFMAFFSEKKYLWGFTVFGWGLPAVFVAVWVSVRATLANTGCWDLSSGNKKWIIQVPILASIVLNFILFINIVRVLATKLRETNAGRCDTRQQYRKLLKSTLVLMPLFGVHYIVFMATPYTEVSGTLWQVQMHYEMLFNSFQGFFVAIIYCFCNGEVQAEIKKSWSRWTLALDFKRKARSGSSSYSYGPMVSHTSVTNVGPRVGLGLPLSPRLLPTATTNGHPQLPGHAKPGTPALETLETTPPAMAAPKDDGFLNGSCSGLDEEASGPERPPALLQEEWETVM
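HEK-293-derived GP2 cells expressing PTHR1 and a GloSensor cAMP reporter, 3,000/well, plated overnight, given luciferin plus IBMX (each 0.5 mM as added) for 1 h at 37 °C, then compound for 1 h at 37 °C. Luminescence was read after 15 min at room temperature.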
MBNL1-CUG inh = MBNL1-poly(CUG) RNA binding inhibition; Potency, µM (series often up to 57.5 µM), inactives show at the highest dose activity change, negative = inhibition, usual class: inhibitors; TR-FRET MBNL1-His/biotin-(CUG)12 binding, 665/545 ratio; hit rate 0.036% among 280,000; Q9NR56; active means well fitted inhibition curve with a large enough effect in the signal ratio, with a control signal flat, not every such curve was filed as active; inconclusive means small, poorly fitted or top-dose-only effect, or effect the other way, or a change in a side signal; inactive means no such curve, though single readings can be large or run the other way; the % refers to the signal ratio; further: potency means the concentration at half of the fitted maximal effect; on the % scale 0 is the no-effect control and ±100 the full control effect
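Compounds (final 92 nM to 58 uM) are added to His-tagged MBNL1 and biotin-(CUG)12, then terbium anti-His antibody and streptavidin-XL665 (5 nM final). After 60 min at room temperature, the 665/545 nm ratio is read.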
Numbers without * were called inactive; i = inactive; ? = inconclusive; . = not tested or not shown; [ ] = dose if it differs, or a comment. Unless noted, the call rests on the fitted dose curve; in most records, active means well fitted curve in the direction sought with a large enough effect; inconclusive means small, poorly fitted or top-dose-only effect, or another doubt; inactive means no such curve, though single readings can be large; an effect the other way counts as inactive or inconclusive.

SMILES	D3 ag	DRD3 antagonist	CBFb RUNX1 block	a7 integrin act	PTHR1 agonist	MBNL1-CUG inh
O=C(CCS(=O)(=O)Cc1ccccc1)Nc1nc2c(s1)CCCC2	-11.4	-102.9*	-0.5%	-67.7%	i	-0.1%
CS(=O)(=O)NCC(c1ccco1)N1CCN(c2ccc(F)cc2)CC1 (stereo not drawn)	-13.2	0.4	-5.5%	-0.5%	-26.1%	-11.4%
Cc1ccc(C(=O)NC2CC3CCC(C2)N3Cc2ccco2)cc1 (stereo not drawn)	-9.7	-27.8	6.5%	-9.5%	i	?
CSCC[C@@H](C(=O)NCCCCCCCCCCC(=O)N1CCN(C(=O)OC(C)(C)C)CC1)n1cc(CCO)nn1	23.6	76.8	.	-25.0%	-50.4%	.
COc1ccccc1N1CCN(Cc2cc3c(cc2O)OCO3)CC1	-26.0	-80.6*	.	-18.6%	-18.1%	-7.8%
CC(C)(C)[C@H]1C=C(C(=O)N2CCOCC2)O[C@@H](OCc2ccc(CO)cc2)C1	-34.6	-51.8*	12.8%	-0.6%	1.4%	0.6%
CCN(CC)CCCC(C)n1c(-c2ccccc2)nc2c(NCCO)nc(C)nc21 (stereo not drawn)	.	.	8.4%	.	.	.
CCN1CCCC(NC(=O)c2cc([N+](=O)[O-])ccc2OC)C1 (stereo not drawn)	-25.6	-59.6*	-9.4%	9.0%	-11.8%	?
Cn1nc(C(C)(C)C)cc1C(=O)NCc1ccc2c(c1)OCO2	5.0	28.0	.	-13.4%	-84.1%	-6.5%
CCc1ccc(-c2nc(CS(=O)CC(=O)NCCCN3CCC(C)CC3)c(C)o2)cc1 (stereo not drawn)	-6.9	-3.0	.	-61.2%	i	1.1%
CCCSc1cc(NCCOC(=O)CCC)c([N+](=O)[O-])c2nonc12	1.4	-14.2	-1.7%	-43.2%	-32.9%	?
O=C(CN1CCN(Cc2ccccc2)CC1)Nc1ccc2c(c1)CCC2	-16.1	-19.7	-9.1%	10.7%	-8.5%	0.4%
COc1cccc(N=c2oc3cc(O)ccc3cc2C(=O)NCC2CCCO2)c1 (stereo not drawn)	31.0*	14.3	-19.9%	-4.7%	-26.0%	23.7%
CCOc1cc(/C=C2\N=C(SC)SC2=O)cc([N+](=O)[O-])c1OC(C)=O	0.3	-13.6	-16.8%	16.7%	i	?
CCC(=O)OCCNc1cc(Sc2nc3ccccc3s2)c2nonc2c1[N+](=O)[O-]	-53.7	-87.8*	-0.6%	-45.3%[7.66 µM]	-66.3%[57.5 µM]	?
O=C(Nc1ccc(C(F)(F)F)cc1)C1CCN(c2cnccn2)CC1	-1.9	-5.6	.	-50.8%	-4.1%	-4.5%
Cc1ccc(-c2nnn(CC(=O)N(c3ccccc3F)C(C(=O)NC3CCCC3)c3ccncc3)n2)o1 (stereo not drawn)	-13.1	?	.	2.3%	i	-0.8%
COc1ccc(C2(C)NC(=O)N(CC(=O)Nc3ccc(C)cc3Br)C2=O)cc1OC (stereo not drawn)	2.0	2.4	.	-29.5%	-6.2%	-5.7%
O=S1(=O)C=C(Sc2nc3ccccc3s2)c2ccccc21	-9.1	-97.7*	2.8%	-67.8%	-34.2%	12.1%
N#Cc1c(-c2ccccc2)ccn(Cc2cccc(Cl)c2)c1=O	-7.7	10.7	0.3%	10.2%	-8.1%	11.4%
CCC(Sc1nc2ccncc2[nH]1)C(=O)Nc1cc(C)ccc1C (stereo not drawn)	9.5	.	.	.	i	.
COc1ccc(N=Cc2nc(-c3ccco3)oc2O)cc1	-20.8	-51.7*	1.8%	-15.5%	-16.3%[57.5 µM]	31.5%
Cn1c(-c2c(N)n(C3CCCC3)c3nc4ccccc4nc23)nc2ccccc21	2.0	78.0	?	0.0%	-1.5%[57.5 µM]	14.5%
CCC(Cl)CC(Cl)C(Cl)C(Cl)C(Cl)C(C)Cl (stereo not drawn)	.	.	12.5%[21.7 µM]	.	.	.
COc1ccc(CN2CCCC(N3CCN(c4ccc(OC)cc4)CC3)C2)cc1 (stereo not drawn)	-6.3	-57.7*	.	-17.6%	-12.2%	-5.5%
CC(=O)O[C@@H](Cc1ccc(O)cc1)C(=O)CC(C)C	-11.4	0.0	.	.	12.2%	.
CCN(c1ccccc1)S(=O)(=O)c1ccc(NC(=O)c2nc(S(C)(=O)=O)ncc2Cl)cc1	-25.5	-93.4*	.	-64.7%	-90.0%	0.9%
